# Assay results as given in PubChem BioAssay (NCATS).
# Calls of active or inactive are those of the source. A call without a number means that no potency is given here. The call rests on the fitted dose curve; in most records, active means well fitted inhibition curve with a large enough effect; inconclusive means small, poorly fitted or top-dose-only effect; inactive means flat fitted curve, though single readings scatter.
# Biological target: DNA polymerase III PolC-type (Bacillus subtilis (strain 168)) (UniProt P13267)
# Test: qHTS Validation Assay for the Inhibitors of DNA Replication in Gram-Positive Bacteria (AID 485295)
# Details: Gram-positive bacterial DNA replication assay; series mostly up to 57.1 µM
# Outline: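 Primed replication of single-stranded M13Gori by a four-protein B. subtilis holoenzyme is measured at room temperature. Double-stranded product is quantified by PicoGreen fluorescence after an EDTA stop; inhibition is scaled between DMSO and EDTA controls.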
# Potency means the concentration at half of the fitted maximal effect.
# DNA polymerase III PolC-type (Bacillus subtilis (strain 168)), sequence (P13267 whole entry, looked up): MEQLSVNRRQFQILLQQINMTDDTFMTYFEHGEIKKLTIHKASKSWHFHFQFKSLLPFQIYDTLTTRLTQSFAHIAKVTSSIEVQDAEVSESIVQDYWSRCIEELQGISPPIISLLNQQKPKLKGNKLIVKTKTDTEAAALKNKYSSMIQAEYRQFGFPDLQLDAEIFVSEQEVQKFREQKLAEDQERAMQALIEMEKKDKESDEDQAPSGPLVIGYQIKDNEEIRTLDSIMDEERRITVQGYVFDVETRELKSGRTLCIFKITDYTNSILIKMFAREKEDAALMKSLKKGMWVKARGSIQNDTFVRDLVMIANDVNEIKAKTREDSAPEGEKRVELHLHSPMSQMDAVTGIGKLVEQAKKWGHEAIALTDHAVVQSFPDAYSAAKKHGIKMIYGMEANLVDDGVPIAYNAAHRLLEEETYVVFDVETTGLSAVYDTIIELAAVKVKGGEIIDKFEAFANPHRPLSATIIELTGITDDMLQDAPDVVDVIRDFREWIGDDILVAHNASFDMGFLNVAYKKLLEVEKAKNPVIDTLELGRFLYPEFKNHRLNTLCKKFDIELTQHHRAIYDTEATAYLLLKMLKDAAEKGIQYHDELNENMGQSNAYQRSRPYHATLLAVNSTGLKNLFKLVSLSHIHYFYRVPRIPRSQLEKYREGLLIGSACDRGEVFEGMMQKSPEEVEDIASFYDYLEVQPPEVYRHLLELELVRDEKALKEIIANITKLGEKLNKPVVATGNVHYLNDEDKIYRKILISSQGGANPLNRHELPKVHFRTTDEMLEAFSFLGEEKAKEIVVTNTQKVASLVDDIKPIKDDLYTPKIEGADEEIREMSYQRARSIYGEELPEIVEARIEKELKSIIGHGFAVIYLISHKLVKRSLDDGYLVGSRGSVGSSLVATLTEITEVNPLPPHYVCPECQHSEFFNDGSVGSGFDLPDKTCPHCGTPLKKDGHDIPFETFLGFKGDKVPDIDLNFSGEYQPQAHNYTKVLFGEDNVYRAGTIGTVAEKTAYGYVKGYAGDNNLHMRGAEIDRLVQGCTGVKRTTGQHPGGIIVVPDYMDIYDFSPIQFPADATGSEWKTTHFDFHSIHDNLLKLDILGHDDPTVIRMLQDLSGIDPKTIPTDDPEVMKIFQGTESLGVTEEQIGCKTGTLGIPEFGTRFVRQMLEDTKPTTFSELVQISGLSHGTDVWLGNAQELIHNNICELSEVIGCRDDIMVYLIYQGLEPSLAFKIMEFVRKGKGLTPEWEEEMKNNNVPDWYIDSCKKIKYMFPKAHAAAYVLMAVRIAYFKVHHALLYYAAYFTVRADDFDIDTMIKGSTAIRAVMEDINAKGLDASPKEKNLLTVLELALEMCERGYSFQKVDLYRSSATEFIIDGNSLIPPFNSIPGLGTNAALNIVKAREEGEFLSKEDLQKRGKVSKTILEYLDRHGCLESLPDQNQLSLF
row,SMILES,Potency
1,CCN(CCCl)Cc1ccccc1Br,inactive
2,C=CCN1C[C@@H](C)N([C@H](c2ccc(C(=O)N(CC)CC)cc2)c2cccc(OC)c2)C[C@@H]1C,inactive
3,N#CCCN,inactive
4,C[C@@H]1O[C@@H](O[C@H]2C[C@@H](O)[C@]3(CO)[C@@H]4C(CC[C@]3(O)C2)[C@@]2(O)CC[C@H]([C@@H]3COC(=O)C3)[C@@]2(C)C[C@H]4O)[C@H](O)[C@H](O)[C@H]1O (stereo partly drawn),inactive
5,N#C/C(=C/c1ccc(O)c(O)c1)C(N)=S,inactive
6,N=C(N)c1ccc(CS(=O)(=O)F)cc1,inactive
7,CCCN1CCc2cccc3c2[C@H]1Cc1ccc(O)c(O)c1-3,inactive
8,COc1ccc2c(c1)c(CCN1CCOCC1)c(C)n2C(=O)c1cccc(Cl)c1Cl,inactive
9,CC(=O)c1c(O)c(C)c(O)c(Cc2c(O)c3c(c(C(=O)/C=C/c4ccccc4)c2O)OC(C)(C)C=C3)c1O,18.9 µM (active)
10,CC(N)c1cccc(Cl)c1Cl (stereo not drawn),inactive
11,C=CCN1CCc2cccc3c2[C@H]1Cc1ccc(O)c(O)c1-3,inactive
12,CCN1C[C@@]2(COC)C3[C@@H](OC)C4[C@@H]1C3([C@@H]1C[C@]3(O)[C@H](OC(=O)c5ccccc5)[C@@H]1[C@]4(OC(C)=O)[C@@H](O)[C@@H]3OC)[C@H](OC)C[C@H]2O,inactive
13,C[N+]1(C)CCc2cc3c(cc2[C@H]1[C@@H]1OC(=O)c2c1ccc1c2OCO1)OCO3,inactive
14,CCCn1c(=O)c2[nH]c(C3CCCC3)nc2n(CCCOC(=O)c2ccc(S(=O)(=O)F)cc2)c1=O,inactive
15,CN1CCc2cc(O)cc3c2[C@H]1Cc1ccc(O)c(O)c1-3,inactive
16,COc1ccc2c(c1O)-c1cccc3c1[C@@H](C2)N(C)CC3,inactive
17,C=CCN1CC[C@]23c4c5ccc(O)c4O[C@@H]2/C(=N/N=C2\CC[C@@]4(O)C6Cc7ccc(O)c8c7[C@@]4(CCN6CC=C)[C@@H]2O8)CC[C@@]3(O)C1C5,inactive
18,COc1ccc2c(c1)/C(=C/c1cnc[nH]1)C(=O)N2,inactive
19,CCCN1CCC[C@@H](c2cccc(O)c2)C1,inactive

row,SMILES,Potency
1,CCCC[N+]1(C)C2CC(OC(=O)[C@H](CO)c3ccccc3)CC1C1OC12 (stereo partly drawn),inactive
2,CC(=O)OCC1=C(C(=O)O)N2C(=O)[C@@H](NC(=O)CCC[C@@H](N)C(=O)O)[C@H]2SC1,inactive
3,C[N+]1(C)C2CCC1CC(OC(=O)c1c[nH]c3ccccc13)C2 (stereo not drawn),inactive
4,CCCN1CCc2cc(O)cc3c2[C@H]1Cc1ccc(O)c(O)c1-3,inactive
5,Cc1cc([C@@H]2CCCN2C)on1,inactive
6,NC(Cc1cc(O)c(O)cc1O)C(=O)O (stereo not drawn),4.74 µM (active)
7,Ic1ccccc1CNC1C2CCN(CC2)C1C(c1ccccc1)c1ccccc1 (stereo not drawn),inactive
8,C[C@H](N)Cc1cccc(C(F)(F)F)c1,inactive
9,CC(C)(O)[C@@H]1C2OC(=O)[C@@H]1[C@]1(O)C[C@H]3O[C@]34C(=O)O[C@H]2[C@]14C (tested in a mixture with another compound),inactive
10,CC(C)[C@@]1(NC(=O)[C@@H]2C[C@@H]3c4cccc5[nH]cc(c45)C[C@H]3N(C)C2)O[C@@]2(O)[C@@H]3CCCN3C(=O)[C@H](Cc3ccccc3)N2C1=O,inactive
11,NC(=O)CI,inactive
12,CCS(=O)(=O)Nc1cccc(C(=C2CCCCC2)c2cnc[nH]2)c1,inactive
13,CC(C)(C)c1cc(C=C(C#N)C#N)cc(C(C)(C)C)c1O,inactive
14,C=CCN(C1=NCCN1)c1c(Cl)cccc1Cl,inactive
15,CN1CC[C@@]2(C)c3cc(OC(=O)Nc4ccccc4)ccc3N(C)[C@@H]12,inactive
16,CCCCCCCCCCCCCC(=O)O[C@@H]1[C@@H](C)[C@@]2(O)[C@@H](C=C(CO)C[C@@]3(O)C(=O)C(C)=C[C@@H]23)C2C(C)(C)[C@@]21OC(C)=O (stereo partly drawn),inactive
17,CCNC(=O)[C@H]1O[C@@H](n2cnc3c(N)ncnc32)[C@H](O)[C@@H]1O,inactive
18,N[C@@H](Cn1ccc(=O)[nH]c1=O)C(=O)O,inactive
19,O=[N+]([O-])/C=C/c1ccc2c(c1)OCO2,inactive
